The text below walks through data of PubChem BioAssay (EPA / NIEHS).

The nature of test [1]: ATG_ISRE_CIS: Attagene CIS-FACTORIAL HepG2 Assay for human Interferon Regulatory Factor 1 (IRF1) binding to an Interferon-Stimulated Response Element (ISRE) (AID 2282948). The following applies: HepG2 ISRE cis-reporter (Attagene), mRNA transcription readout; actives raise or lower the signal. The gist of the method:
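Signal reflects induction or loss of ISRE-linked reporter mRNA in transiently transfected HepG2 cells after a 24 h treatment, detected by fluorescent RT-PCR fragments on capillary electrophoresis and normalised to DMSO.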

Test [2] is described as follows: ATG_M_32_CIS: Attagene CIS-FACTORIAL HepG2 Assay for M32 Transcription Factor (Internal Marker) (AID 2282949).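 Note: background control marker of the multiplexed CIS panel rather than a real target.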 The following applies: HepG2 Attagene cis-factorial M32 reporter, mRNA; actives raise or lower the signal. The gist of the method:
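Using DMSO as baseline, bidirectional curve fits were applied to reporter mRNA signals. These came from transiently transfected HepG2 cells exposed for 24 h, with RNA analysed by RT-PCR, FAM primer extension, HpaI digestion and CE.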

A short description of test [3]: ATG_M_06_CIS: Attagene CIS-FACTORIAL HepG2 Assay for M06 Transcription Factor (Internal Marker) (AID 2282950). The conditions noted are these: HepG2 Attagene CIS-FACTORIAL M06 internal marker reporter; actives raise or lower the signal. In a few lines:
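Internal background marker within multiplexed cis-reporter HepG2 system. Cells transiently transfected, dosed 24 h; reporter mRNA measured by RT-PCR, HpaI digestion and capillary electrophoresis. Bidirectional fit relative to DMSO.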

Test [4] deals with Hypoxia-inducible factor 1-alpha (Homo sapiens) (UniProt Q16665). Put plainly: ATG_HIF1a_CIS: Attagene CIS-FACTORIAL HepG2 Assay for human Hypoxia Inducible Factor 1 (HIF1A) (AID 2282951). The conditions noted are these: HepG2 Attagene cis-factorial HIF1a reporter transcription; actives raise or lower the signal. In a few lines:
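Activity is fitted in both directions relative to DMSO. Reporter transcripts are read by RT-PCR, fluorescent primer extension and capillary electrophoresis after 24 h chemical treatment. The cells are HepG2 carrying transiently transfected cis-element-driven reporter units responding to endogenous factors.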

Test [5] has as its target Hepatocyte nuclear factor 6 (Homo sapiens) (UniProt Q9UBC0). Put plainly: ATG_HNF6_CIS: Attagene CIS-FACTORIAL HepG2 Assay for human Hepatocyte Nuclear Factor 6 (HNF6) (AID 2282952). The following applies: HepG2 Attagene cis-factorial HNF6 reporter transcription; actives raise or lower the signal. In a few lines: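 Using cis-element reporters in HepG2 liver cells, the assay tracks endogenous factor-driven transcription 24 h post-dosing. Signal comes from 6-FAM-labelled, HpaI-digested RT-PCR fragments, with gain or loss scored against DMSO.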

The target of test [6] is Heat shock factor protein 1 (Homo sapiens) (UniProt Q00613). As to the kind of experiment: ATG_HSE_CIS: Attagene CIS-FACTORIAL HepG2 Assay for human Heat Shock Transcription Factor 1 (HSE) (AID 2282953). The following applies: HepG2 HSE cis-reporter, Attagene RNA transcription; actives raise or lower the signal. The gist of the method: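 HepG2 cells transfected with cis-promoter reporter units sensing endogenous transcription factor activity; reporter mRNA quantified 24 h post-dose by RT-PCR and capillary electrophoresis of 6-FAM-labelled products. Bidirectional fitting against DMSO.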
Chain of Heat shock factor protein 1 (Homo sapiens) (Q00613 whole entry, looked up): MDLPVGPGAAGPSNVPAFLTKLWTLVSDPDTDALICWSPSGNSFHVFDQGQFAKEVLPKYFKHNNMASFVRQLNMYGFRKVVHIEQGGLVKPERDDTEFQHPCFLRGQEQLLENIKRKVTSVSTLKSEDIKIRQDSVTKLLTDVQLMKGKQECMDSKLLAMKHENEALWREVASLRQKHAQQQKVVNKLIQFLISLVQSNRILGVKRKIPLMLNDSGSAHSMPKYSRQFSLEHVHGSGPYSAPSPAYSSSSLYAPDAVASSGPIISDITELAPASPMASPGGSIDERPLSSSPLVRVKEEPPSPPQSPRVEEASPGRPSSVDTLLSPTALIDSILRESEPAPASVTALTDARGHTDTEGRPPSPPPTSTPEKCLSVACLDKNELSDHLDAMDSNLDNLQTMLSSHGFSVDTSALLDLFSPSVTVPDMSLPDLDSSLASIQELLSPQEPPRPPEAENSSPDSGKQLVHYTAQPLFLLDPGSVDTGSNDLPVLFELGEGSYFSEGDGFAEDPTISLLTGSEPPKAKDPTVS

A short description of test [7]: ATG_MRE_CIS: Attagene CIS-FACTORIAL HepG2 Assay for human Metal Responsive Element (MRE) (AID 2282954). The following applies: HepG2 MRE cis-reporter transcription, Attagene multiplex; actives raise or lower the signal. The gist of the method:
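Readout: capillary electrophoresis of 6-FAM-labelled, HpaI-digested RT-PCR reporter products. System: HepG2 cells carrying transient multiplexed cis reporters, dosed 24 h. Analysis: bidirectional fit, DMSO baseline.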

Test [8] can be described thus: ATG_PBREM_CIS: Attagene CIS-FACTORIAL HepG2 Assay for human Phenobarbital-responsive Enhancer Module (PBREM) (AID 2282955). The conditions noted are these: HepG2 PBREM cis-reporter, Attagene multiplexed transcription; actives raise or lower the signal. The gist of the method:
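Endogenous transcription factor activity was read from reporter transcripts in transiently transfected human HepG2 liver cells after 24 h dosing. RT-PCR products were fluorescently labelled, HpaI-cut and sized by capillary electrophoresis; activity fitted bidirectionally against DMSO baseline.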

In test [9] the target is Paired box protein Pax-6 (Homo sapiens) (UniProt P26367). As to the kind of experiment: ATG_Pax6_CIS: Attagene CIS-FACTORIAL HepG2 Assay for human Paired Box 6 (PAX6) (AID 2282956). The conditions noted are these: HepG2 CIS-FACTORIAL PAX6 reporter transcription, RNA readout; actives raise or lower the signal. In a few lines: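 Values derive from bidirectional curve fitting of reporter mRNA signal relative to DMSO. HepG2 cells bearing transfected cis-regulated MRTUs were exposed for 24 h; transcripts were read by RT-PCR and capillary electrophoresis.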
Chain of Paired box protein Pax-6 (Homo sapiens) (P26367 whole entry, looked up): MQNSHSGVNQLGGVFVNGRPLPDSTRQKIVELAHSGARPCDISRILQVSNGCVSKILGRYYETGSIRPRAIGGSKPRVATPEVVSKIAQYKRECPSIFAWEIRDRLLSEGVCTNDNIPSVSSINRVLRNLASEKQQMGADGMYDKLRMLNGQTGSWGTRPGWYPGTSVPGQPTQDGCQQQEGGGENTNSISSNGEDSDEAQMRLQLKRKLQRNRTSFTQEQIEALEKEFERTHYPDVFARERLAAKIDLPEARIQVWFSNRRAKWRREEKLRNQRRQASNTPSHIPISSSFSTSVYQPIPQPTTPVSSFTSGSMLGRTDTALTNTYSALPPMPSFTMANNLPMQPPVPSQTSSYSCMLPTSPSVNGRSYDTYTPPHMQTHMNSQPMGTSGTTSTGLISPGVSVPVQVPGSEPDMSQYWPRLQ

Test [10] in a line: ATG_PXRE_CIS: Attagene CIS-FACTORIAL HepG2 Assay for human Pregnane X Receptor Element (PXRE) (AID 2282957). The conditions noted are these: HepG2 Attagene CIS-FACTORIAL PXRE reporter, mRNA; actives raise or lower the signal. In a few lines: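 Using HepG2 transfected with multiple reporter transcription units, endogenous factor-driven transcription was scored as reporter mRNA after 24 h exposure.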

The nature of test [11]: ATG_PPRE_CIS: Attagene CIS-FACTORIAL HepG2 Assay for human Peroxisome Proliferator-activated Response Element (PPRE) (AID 2282958). The following applies: HepG2 PPRE cis-element reporter, Attagene transcription factor profiling; actives raise or lower the signal. The gist of the method: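 Endogenous PPRE-driven transcription is measured in HepG2 cells carrying transfected multi-reporter constructs. Reporter transcripts are quantified by RT-PCR, HpaI digestion and capillary electrophoresis 24 h after dosing. DMSO baseline, bidirectional fit.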

A short description of test [12]: ATG_RORE_CIS: Attagene CIS-FACTORIAL HepG2 Assay for human RAR-related Orphan Receptor Element (RORE) (AID 2282959). The conditions noted are these: HepG2 Attagene cis-factorial RORE reporter, mRNA; actives raise or lower the signal. In a few lines:
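RORE reporter transcripts reflecting endogenous factor activity were read after 24 h compound exposure of transfected HepG2 cells, using reverse transcription, PCR, fluorescent labelling and capillary electrophoresis sizing. Gain or loss fitted against DMSO.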

A short description of test [13]: ATG_Sox_CIS: Attagene CIS-FACTORIAL HepG2 Assay for human SRY-box transcription factor (SOX) (AID 2282960). The following applies: HepG2 Attagene cis-factorial SOX reporter, mRNA; actives raise or lower the signal. The gist of the method: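 Reporter transcripts, measured by RT-PCR and capillary electrophoresis of labelled fragments, report endogenous SOX transcription factor activity. Transiently transfected human HepG2 cells receive chemical for 24 h; changes in either direction are fitted relative to DMSO.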

The target of test [14] is Transcription factor Sp1 (Homo sapiens) (UniProt P08047). As to the kind of experiment: ATG_Sp1_CIS: Attagene CIS-FACTORIAL HepG2 Assay for human Specificity Protein 1 (Sp1) (AID 2282961). The conditions noted are these: HepG2 Sp1 cis-reporter transcription, actives raise or lower the signal. The gist of the method:
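Read-out is reporter transcript level, measured by RT-PCR and fluorescent capillary electrophoresis after 24 h chemical treatment. System: transiently transfected HepG2 cells reporting endogenous transcription factor activity; gain or loss fitted against DMSO baseline.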

Test [15] is described as follows: ATG_SREBP_CIS: Attagene CIS-FACTORIAL HepG2 Assay for human Sterol Regulatory Element Binding (SREBP) (AID 2282962). The following applies: HepG2 Attagene cis-factorial SREBP reporter, mRNA; actives raise or lower the signal. The gist of the method:
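Values derive from bidirectional curve fitting with DMSO as baseline. The underlying measurement is reporter mRNA from cis-element-regulated units in transiently transfected HepG2, quantified by RT-PCR and capillary electrophoresis after 24 h exposure.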

The target of test [16] is Signal transducer and activator of transcription 3 (Homo sapiens) (UniProt P40763). As to the kind of experiment: ATG_STAT3_CIS: Attagene CIS-FACTORIAL HepG2 Assay for human Signal Transducer and Activator of Transcription 3 (STAT3) (AID 2282963). The conditions noted are these: HepG2, Attagene cis-factorial STAT3 reporter transcription; actives raise or lower the signal. In a few lines: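 Uses human liver HepG2 transiently carrying cis-regulated reporter transcription units. Following 24 h dosing, reporter mRNA induction was detected by RT-PCR and capillary electrophoresis, analysed bidirectionally versus DMSO.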
Chain of Signal transducer and activator of transcription 3 (Homo sapiens) (P40763 whole entry, looked up): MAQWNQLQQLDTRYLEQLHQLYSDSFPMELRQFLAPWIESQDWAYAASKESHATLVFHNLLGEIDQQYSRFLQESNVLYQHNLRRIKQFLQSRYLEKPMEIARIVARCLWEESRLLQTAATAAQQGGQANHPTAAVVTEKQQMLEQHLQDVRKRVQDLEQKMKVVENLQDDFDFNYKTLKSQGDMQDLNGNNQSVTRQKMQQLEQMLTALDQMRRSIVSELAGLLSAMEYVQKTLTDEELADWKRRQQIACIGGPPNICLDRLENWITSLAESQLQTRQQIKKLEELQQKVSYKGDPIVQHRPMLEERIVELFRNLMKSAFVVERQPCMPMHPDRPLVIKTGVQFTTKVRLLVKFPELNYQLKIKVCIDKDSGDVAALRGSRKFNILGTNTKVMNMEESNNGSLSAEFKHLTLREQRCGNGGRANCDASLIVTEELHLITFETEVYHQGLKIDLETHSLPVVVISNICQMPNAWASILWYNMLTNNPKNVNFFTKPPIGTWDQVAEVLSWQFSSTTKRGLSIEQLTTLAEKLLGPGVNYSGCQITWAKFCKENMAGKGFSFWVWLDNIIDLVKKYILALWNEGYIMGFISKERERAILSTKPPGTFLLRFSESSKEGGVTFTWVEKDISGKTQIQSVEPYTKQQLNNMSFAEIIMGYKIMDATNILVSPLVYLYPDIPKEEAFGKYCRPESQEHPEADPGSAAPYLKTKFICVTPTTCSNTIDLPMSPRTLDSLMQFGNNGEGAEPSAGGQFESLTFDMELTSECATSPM

Test [17] can be described thus: ATG_TA_CIS: Attagene CIS-FACTORIAL HepG2 Assay for human TA Basal Promoter (AID 2282964). The conditions noted are these: HepG2 Attagene CIS-factorial TA basal promoter reporter; actives raise or lower the signal. The gist of the method: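 HepG2 cells transiently transfected with multiple reporter units under cis promoter elements, reporting endogenous transcription factor activity; this endpoint tracks the TA basal promoter as background control. Reporter mRNA after 24 h dosing measured by RT-PCR/capillary electrophoresis; bidirectional fits versus DMSO.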

A short description of test [18]: ATG_TCF_b_cat_CIS: Attagene CIS-FACTORIAL HepG2 Assay for human T-Cell-Factor with beta-catenin (TCF/b-cat) (AID 2282965). The following applies: HepG2 TCF/beta-catenin cis-reporter transcription, actives raise or lower the signal. In a few lines:
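In this cis-format system, transfected HepG2 cells report endogenous transcription factor activity. Readout after 24 h exposure is reporter transcript abundance from RT-PCR and capillary electrophoresis, analysed for gain or loss of signal versus DMSO.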

Test [19] in a line: ATG_GRE_CIS: Attagene CIS-FACTORIAL HepG2 Assay for human Glucocorticoid Response Elements (GRE) (AID 2282947). The following applies: HepG2 GRE cis-reporter, Attagene multiplex mRNA; actives raise or lower the signal. In a few lines: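 HepG2, transient cis-reporter transfection, 24 h. Reporter mRNA: RT-PCR then CE, fluorescence. Fit both directions vs DMSO.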

The structures appear in SMILES notation. Activity calls are given as the source filed them. Rule for the calls: active = hit-call score of the fitted dose curve at least 0.9, where 1 is the maximum; inactive = score below 0.9.

Chain of Hypoxia-inducible factor 1-alpha (Homo sapiens) (Q16665 whole entry, looked up): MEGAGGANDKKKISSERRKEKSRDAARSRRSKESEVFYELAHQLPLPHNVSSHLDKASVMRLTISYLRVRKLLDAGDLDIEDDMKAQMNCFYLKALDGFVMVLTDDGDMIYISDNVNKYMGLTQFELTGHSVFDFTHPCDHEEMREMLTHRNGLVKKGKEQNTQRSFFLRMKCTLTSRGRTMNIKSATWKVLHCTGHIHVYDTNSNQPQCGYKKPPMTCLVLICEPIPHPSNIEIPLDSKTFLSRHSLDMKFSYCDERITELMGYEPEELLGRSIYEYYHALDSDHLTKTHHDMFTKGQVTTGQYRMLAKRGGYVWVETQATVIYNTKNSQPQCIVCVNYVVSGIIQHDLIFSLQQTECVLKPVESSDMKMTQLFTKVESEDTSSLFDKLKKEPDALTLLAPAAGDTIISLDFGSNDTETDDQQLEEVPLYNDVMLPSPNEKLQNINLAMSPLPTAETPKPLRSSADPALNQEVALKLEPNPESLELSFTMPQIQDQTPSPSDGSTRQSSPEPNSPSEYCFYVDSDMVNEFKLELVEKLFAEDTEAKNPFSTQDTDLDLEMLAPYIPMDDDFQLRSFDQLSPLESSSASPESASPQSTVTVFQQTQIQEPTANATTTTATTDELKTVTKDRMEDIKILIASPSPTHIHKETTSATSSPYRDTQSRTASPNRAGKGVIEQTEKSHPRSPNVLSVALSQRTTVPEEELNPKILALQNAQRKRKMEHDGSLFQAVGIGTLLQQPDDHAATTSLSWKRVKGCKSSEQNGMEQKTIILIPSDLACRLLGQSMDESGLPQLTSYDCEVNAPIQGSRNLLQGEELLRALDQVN
Chain of Transcription factor Sp1 (Homo sapiens) (P08047 whole entry, looked up): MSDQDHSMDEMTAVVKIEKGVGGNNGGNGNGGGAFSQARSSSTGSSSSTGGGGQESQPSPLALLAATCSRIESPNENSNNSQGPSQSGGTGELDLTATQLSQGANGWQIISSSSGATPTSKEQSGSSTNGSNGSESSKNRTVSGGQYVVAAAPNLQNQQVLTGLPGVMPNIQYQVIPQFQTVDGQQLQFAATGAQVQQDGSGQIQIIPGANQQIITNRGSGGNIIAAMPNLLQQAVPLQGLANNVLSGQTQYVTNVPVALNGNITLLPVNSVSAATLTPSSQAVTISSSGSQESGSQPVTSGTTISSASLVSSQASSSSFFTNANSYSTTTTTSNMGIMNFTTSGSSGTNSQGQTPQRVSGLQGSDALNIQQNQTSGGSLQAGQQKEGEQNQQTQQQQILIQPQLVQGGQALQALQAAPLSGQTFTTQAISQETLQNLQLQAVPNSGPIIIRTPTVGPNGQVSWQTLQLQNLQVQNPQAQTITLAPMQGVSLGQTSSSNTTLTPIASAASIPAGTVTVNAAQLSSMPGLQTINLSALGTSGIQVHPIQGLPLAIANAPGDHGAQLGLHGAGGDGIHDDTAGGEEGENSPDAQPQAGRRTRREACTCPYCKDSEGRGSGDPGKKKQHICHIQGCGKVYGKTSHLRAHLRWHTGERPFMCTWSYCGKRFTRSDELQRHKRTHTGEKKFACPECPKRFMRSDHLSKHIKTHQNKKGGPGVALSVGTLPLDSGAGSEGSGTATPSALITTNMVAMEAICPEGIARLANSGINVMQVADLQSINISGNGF
Chain of Hepatocyte nuclear factor 6 (Homo sapiens) (Q9UBC0 whole entry, looked up, the tested form may be a part): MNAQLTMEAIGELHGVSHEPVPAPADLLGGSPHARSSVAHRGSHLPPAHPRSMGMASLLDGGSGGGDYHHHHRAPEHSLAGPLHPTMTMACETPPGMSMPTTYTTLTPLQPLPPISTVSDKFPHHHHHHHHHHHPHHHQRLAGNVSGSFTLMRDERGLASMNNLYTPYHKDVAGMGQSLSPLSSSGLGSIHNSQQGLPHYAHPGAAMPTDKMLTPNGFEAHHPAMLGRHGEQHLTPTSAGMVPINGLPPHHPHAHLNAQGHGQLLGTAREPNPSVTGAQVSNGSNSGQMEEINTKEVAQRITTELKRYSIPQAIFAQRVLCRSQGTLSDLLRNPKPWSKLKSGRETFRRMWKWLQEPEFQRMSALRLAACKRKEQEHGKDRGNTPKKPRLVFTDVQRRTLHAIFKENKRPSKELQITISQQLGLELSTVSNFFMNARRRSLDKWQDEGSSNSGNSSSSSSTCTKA

Consider `Nc1cc(Cl)cc(C(=O)O)c1Cl`, for which the call in test [1], in test [2], in [3], in test [4], in test [5] and in test [6] was inactive. Besides, the result in test [7], in test [8], in test [9], in test [11], in test [12] and in test [13] was inactive. Moreover, the call in test [14], in test [15], in test [16], in [17] and in test [18] was inactive. Moreover, the AC50 in test [10] is 65 µM (active).

`Oc1ccccc1Cl`: the compound was called inactive in [19], in test [1], in [2], in [4], in test [5] and in test [6]. Moreover, the compound was classed as inactive in test [7], in test [8], in test [10], in test [13], in [14] and in test [15]. The result in test [16], in test [17] and in test [18] was inactive.

For `CCC12COCN1COC2`, the compound was called inactive in test [1], in test [2], in test [4], in [5], in test [6] and in [7]. For the same compound, the outcome in test [8], in test [9], in test [10], in test [11], in [12] and in test [13] was inactive. For the same compound, the result in [14], in [15], in test [17] and in test [18] was inactive.

Turning to `CCCCOC(=O)c1ccccc1C(=O)OCc1ccccc1`, the result in test [19], in test [1], in [2], in [4], in test [5] and in test [6] was inactive. Also, the outcome in test [7], in test [8], in test [9], in test [11], in [12] and in test [13] was inactive. Moreover, the compound was classed as inactive in [14], in [15], in test [16], in test [17] and in test [18]. Moreover, the AC50 in test [10] was 27.1 µM (active).

On to `CC(C)(C)C(O)(CCc1ccc(Cl)cc1)Cn1cncn1` (stereo unspecified), for which the result in test [19], in test [1], in test [2], in test [4], in test [5] and in [6] was inactive. Also, the result in test [8], in [9], in [12], in [13], in test [14] and in [16] was inactive. For the same compound, the outcome in test [17] and in [18] was inactive. Further, the AC50 in test [7] was 100 µM (active); in test [10] it was 2.45 µM (active); in [15], 1.79 µM (active).

For `CCOc1cccc(C2(N3CCN(c4ccccc4)CC3)CCC(C)CC2)c1` (stereo unspecified), the result in test [19], in test [1], in test [2], in test [3], in [4] and in test [5] was inactive. The result in test [7], in test [8], in test [9], in test [10], in test [12] and in test [13] was inactive. The compound was called inactive in test [14], in [15], in [16], in test [17] and in [18].

The AC50 is the concentration at which the activity in the assay is half-maximal.
